Results on 24 compounds are retold here after PubChem BioAssay (NCATS).

Inconclusive results are not listed. Entries that show only a call come without a potency. The source made the active and inactive calls. Calls come from the whole dose curve; as a rule, active = well fitted cell-killing curve with a large enough effect; inconclusive = small, poorly fitted or top-dose-only effect, or effect the other way; inactive = no such curve, though single readings can be large or run the other way.
Potency is the fitted concentration of half-maximal effect.

The experiment can be described thus: qHTS of pediatric cancer cell lines to identify multiple opportunities for drug repurposing: Confirmatory screen for Saos-2 cells (AID 1347127). Note: nearly all actives have a fitted effect of over 60% in size. Particulars: Saos-2 osteosarcoma cell viability; series mostly up to 45.9 µM. The source says:
Drug repurposing or repositioning has been offered as a strategy for drug development in oncology programs. This approach has special potential for childhood cancers and other rare or orphan diseases, where the expected return on new drug development has been a disincentive to pharmaceuticals.
In this project we exploit the poly-pharmacology of drugs to discover new indications via phenotypic screening of a panel of 19 well-characterized cell lines derived from solid tumors seen in children and adolescents. The goal is to identify approved drugs with previously unrecognized anticancer properties that has the potential to reveal new mechanisms and biological processes involved in carcinogenesis or drug resistance. We employed a titration-based paradigm (quantitative high-throughput screening or qHTS), where all compounds were tested at multiple concentrations for their effect on cell viability. Concentration-response curves (CRCs) were derived directly from the primary screen, and both potency and efficacy values were used to identify compounds with robust bioactivity profiles. We screened the NIH Chemical Genomics Center (NCGC) Pharmaceutical Collection (NPC) and Mechanism Interrogation Plate (MIPE) small molecule collections of approved and investigational compounds against these cell lines; and measured metabolically active cells after 48 hours of compound treatment as a proxy for cell viability.
Assay Submitter: Nathalia J. Martinez, National Center for Advancing Translational Sciences, National Institutes of Health, Rockville, MD, USA; email: natalia.martinez@nih.gov
[1] Shen, M et al. Quantitative high-throughput phenotypic screening of pediatric cancer cell lines identifies multiple opportunities for drug repurposing. Oncotarget 2017 Dec 19;9(4):4758-4772. PMID 29435139.
The cells were obtained from University of North Carolina (UNC), Pediatric Preclinical Testing Program (PPT), and Coriell Institute (CI).
qHTS cell viability assay:
Cells were assayed in growth media at a density of 500-1,000 cells/well. Five microliters of cells were dispensed into 1,536-well, white, solid-bottom, TC-treated plates (Greiner Bio One) using a multidrop dispenser and incubated at 37 degrees C, 5% CO2, under a humidified atmosphere for 5 hours. Twenty-three nanoliters of compounds and controls (neutral control DMSO or positive control bortezomib at final concentration of 2.3 µM) were subsequently transferred by Kalypsys pintool. For primary screens, the MIPE collection was tested at 11-point dilutions (final concentrations range from 0.78 nM to 46 µM) and the NPC collection at 8-point dilutions (final concentrations range from 0.59 nM to 46 µM). Compounds tested in follow-up screens were assayed at 11-point dilutions. Cells were incubated for 48 hours, followed by addition of 3 µL of CellTiter-Glo (Promega). After a 15 min incubation at room temperature, samples were analyzed for luminescence intensity using a ViewLux High-throughput CCD imager equipped with clear filters.
In general terms: qHTS replaces the single test concentration by a dilution series.
For the compound `CNCc1ccc(-c2[nH]c3cc(F)cc4c3c2CCNC4=O)cc1`, the Potency result was “inactive”.

Regarding `COc1ccc(-c2ccc3c(N4CCOC[C@H]4C)nc(N4CCOC[C@H]4C)nc3n2)cc1CO`, the Potency is 928 nM (active).

`Cc1c(CN2CCN(C(=O)C(C)C)CC2)sc2c(N3CCOCC3)nc(-c3cnc(N)nc3)nc12`: the Potency was 928 nM (active).

As for `Oc1cccc(-c2nc(N3CCOCC3)c3oc4ncccc4c3n2)c1`, the Potency is 380 nM (active).

Consider `OC(CN1CCC(Cc2ccc(F)cc2)CC1)c1ccc(Cl)cc1` (centres undefined), for which the Potency entry was “inactive”.

Regarding `Nc1nc2c(ncn2COCCO)c(=O)[nH]1`, the Potency result was “inactive”.

As for `O=C(NOC[C@H](O)CO)c1ccc(F)c(F)c1Nc1ccc(I)cc1F`, the Potency result is “inactive”.

Consider `Cc1cn[nH]c1`, for which the Potency result was “inactive”.

Take `Cc1c(C)c2c(c(C)c1O)CCC(C)(COc1ccc(CC3SC(=O)NC3=O)cc1)O2` (centres undefined): the Potency entry is “inactive”.

As to `CCC(C)(C)C(=O)O[C@H]1C[C@@H](C)C=C2C=C[C@H](C)[C@H](CC[C@@H]3C[C@@H](O)CC(=O)O3)[C@H]21`, the Potency was 2330 nM (active).

Regarding `Cn1cnc2c(F)c(Nc3ccc(Br)cc3Cl)c(C(=O)NOCCO)cc21`, the Potency result is “inactive”.

As to `C[C@]1(c2nc3c(C(N)=O)cccc3[nH]2)CCCN1`, the Potency entry is “inactive”.

Take `COc1cc(Nc2ncc3c(n2)-c2ccc(Cl)cc2C(c2c(F)cccc2OC)=NC3)ccc1C(=O)O`: the Potency was 18500 nM (active).

For the compound `COc1ccc(-c2oc3cc(OC)ccc3c2C(=O)c2ccc(C#N)cc2)cc1`, the Potency result is “inactive”.

As for `O=NN(CCCl)C(=O)NCCCl`, the Potency entry is “inactive”.

In the case of `CCN(CC)CCCC(C)Nc1ccnc2cc(Cl)ccc12` (centres undefined), the Potency result is “inactive”.

With `CN1CCN(CCCN2c3ccccc3Sc3ccc(C(F)(F)F)cc32)CC1`, the Potency was 20800 nM (active).

As for `Cn1cnc([N+](=O)[O-])c1Sc1ncnc2nc[nH]c12`, the Potency result was “inactive”.

Consider `NC(=O)c1ccc(I)c([N+](=O)[O-])c1`, for which the Potency entry is “inactive”.

Turning to `O=C(c1cc(Cc2n[nH]c(=O)c3ccccc23)ccc1F)N1CCN(C(=O)C2CC2)CC1`, the Potency entry was “inactive”.

Turning to `Cc1oncc1C(=O)Nc1ccc(C(F)(F)F)cc1`, the Potency result is “inactive”.

In the case of `C#Cc1cccc(Nc2ncnc3cc(OCCOC)c(OCCOC)cc23)c1`, the Potency result is “inactive”.

`NCCCC(N)(C(=O)O)C(F)F` (centres undefined): the Potency entry is “inactive”.

With `CCC(C)n1ncn(-c2ccc(N3CCN(c4ccc(OC[C@H]5CO[C@](Cn6cncn6)(c6ccc(Cl)cc6Cl)O5)cc4)CC3)cc2)c1=O` (some centres undefined), the Potency entry was “inactive”.
